High-throughput results: PubChem BioAssay, National Center for Advancing Translational Sciences (NCATS)
G9a inh – qHTS Assay for Inhibitors of Histone Lysine Methyltransferase G9a. Histone-lysine N-methyltransferase EHMT2 (Homo sapiens), Q96KQ7. G9a H3K9 monomethylation, AlphaScreen, 2 h. Potency, µM (titrated, usually from 102 µM), without a hit: top-dose activity, negative = inhibition, hits mostly inhibitors. actives 8.8% (n = 350,000); note: potency is the fitted concentration of half-maximal effect; % is set by controls: 0 for no effect and ±100 for the full control effect; nearly all actives have a fitted effect of over 75% in size
Target sequence (Q96KQ7 913-1193 limits assumed): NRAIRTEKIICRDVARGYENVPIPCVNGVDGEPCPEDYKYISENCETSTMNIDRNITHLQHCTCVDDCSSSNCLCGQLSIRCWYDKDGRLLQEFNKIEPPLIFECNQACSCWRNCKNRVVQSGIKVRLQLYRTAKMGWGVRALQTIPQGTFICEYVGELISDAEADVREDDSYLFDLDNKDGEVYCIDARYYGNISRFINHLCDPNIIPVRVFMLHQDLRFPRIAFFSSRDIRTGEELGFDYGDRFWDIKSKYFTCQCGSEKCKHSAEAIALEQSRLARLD
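Chemiluminescent proximity detection of H3K9 monomethylation, read after 10 min bead incubation in the dark. Reaction: 20 nM G9a, 500 nM biotin-H3K9 peptide, 20 uM SAM cofactor, 2 h, room temperature, following 15 min enzyme-compound preincubation.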
HP1b binding inh – HTS for Inhibitors of HP1-beta Chromodomain Interactions with Methylated Histone Tails; AlphaScreen HP1-beta / biotin-H3K9me3 peptide binding; Potency, µM (highest dose often 114 µM), for inactives: top-dose activity change, negative = inhibition, actives largely listed as inhibitors; actives 0.56% (n = 390,000); AID 540317, 2011; note: potency is the fitted concentration of half-maximal effect; nearly all actives have a fitted effect of over 70% in size
Target sequence (P83916 whole entry, looked up): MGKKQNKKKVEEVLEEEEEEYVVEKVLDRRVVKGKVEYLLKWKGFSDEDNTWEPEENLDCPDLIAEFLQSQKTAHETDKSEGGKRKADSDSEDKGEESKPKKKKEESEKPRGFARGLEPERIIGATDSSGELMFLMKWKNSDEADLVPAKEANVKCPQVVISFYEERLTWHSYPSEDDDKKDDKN
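Compound inhibition of the preformed complex between 50 nM HP1-beta and 50 nM biotinylated H3K9me3 peptide was read by AlphaScreen. Buffer was PBS pH 7.4 with 0.01% Tween-20. Incubations ran 30 min at room temperature, with 10 ug/mL donor/acceptor beads.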
PI5P4K alpha inh – qHTS for Inhibitors of phosphatidylinositol 5-phosphate 4-kinase (PI5P4K). max response, %. Phosphatidylinositol 5-phosphate 4-kinase type-2 alpha (Homo sapiens), P48426. PI5P4Kalpha enzyme, ADP-Glo luminescence, 60 min; hits give low values. actives 1.2% (n = 330,000). AID 652105, 2013; active = max response of -50% or lower; inconclusive = between -30% and -50%; inactive = -30% or higher; note: value at the top dose of about 77 µM; % is set by controls: 0 for no effect and ±100 for the full control effect
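Enzyme plus substrate dispensed, test compounds pinned in, then ATP (5 microM final) added. After 60 min at RT, ADP-Glo reagent 1 for 45 min and reagent 2 for 30 min preceded luminescence imaging.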
BAZ2B inh – qHTS Assay for Inhibitors of BAZ2B | actives 4.4% (n = 360,000) | AlphaScreen BAZ2B-H3K14Ac peptide displacement | Potency, µM (highest dose often 114 µM), without a hit: top-dose activity change, negative = inhibition, most hits filed as inhibitors | AID 504333, 2011 | Bromodomain adjacent to zinc finger domain protein 2B (Homo sapiens), Q9UIF8; note: potency is the fitted concentration of half-maximal effect; % is set by controls: 0 for no effect and ±100 for the full control effect; nearly all actives have a fitted effect of over 60% in size
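Multi-concentration screen (max 110 uM) measuring displacement of acetylated histone H3 peptide from BAZ2B by AlphaScreen, using 50 nM protein, 50 nM peptide and 10 ug/mL streptavidin donor plus Ni-chelate acceptor beads.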
PLK1 PBD block – qHTS for Inhibitors of PLK1-PDB (polo-like kinase 1 - polo-box domain): Primary Screen | Serine/threonine-protein kinase PLK1 (Homo sapiens), P53350 | Plk1 PBD binding of FITC phosphopeptide, fluorescence polarization | Potency, µM, for inactives: max response, negative = inhibition, usual class: inhibitors | actives 2.8% (n = 360,000) | AID 720504, 2013; note: potency is the fitted concentration of half-maximal effect; series mostly up to about 57 µM; % is set by controls: 0 for no effect and ±100 for the full control effect; nearly all actives have a fitted effect of over 65% in size
JMJD2A Tudor – qHTS Assay for Inhibitors of JMJD2A-Tudor Domain; AlphaScreen JMJD2A-Tudor / H3K4me3 peptide binding; Potency, µM (top dose mostly 114 µM), without a hit: top-dose activity change, negative = inhibition, most hits filed as inhibitors; actives 4.4% (n = 390,000); AID 504339, 2011; note: potency is the fitted concentration of half-maximal effect; % is set by controls: 0 for no effect and ±100 for the full control effect; nearly all actives have a fitted effect of over 50% in size
* = called active by the depositor; ? = inconclusive; . = no result given; [ ] = another dose, or the depositor's remark. The list is not random: actives were taken first. Their share in the collection is about 12%. Unless noted, calls come from the whole dose curve; as a rule, active = well fitted curve in the direction sought with a large enough effect; inconclusive = small, poorly fitted or top-dose-only effect, or another doubt; inactive = no such curve, though single readings can be large; an effect the other way counts as inactive or inconclusive.

SMILES	G9a inh	HP1b binding inh	PI5P4K alpha inh	BAZ2B inh	PLK1 PBD block	JMJD2A Tudor
Cc1ccccc1OCCC(=O)N1CCN(S(=O)(=O)c2ccc(Cl)cc2)CC1	45µM*	34%	12	-28%	-1%	-18%
COc1ccc(CNC(=O)CCc2nc3cccnc3n2Cc2ccccc2)cc1	-3%[59 µM]	32%	.	-6%	.	-9%
O=C(NCCNC1CCN(Cc2ccccc2)CC1)c1cccs1	1.8µM*	.	.	?	.	.
COc1ccc(C2C(C(C)=O)=C(O)C(=O)N2CCc2c[nH]c3ccccc23)cc1OC (stereo not drawn)	25µM*	27%	0	-33%	1%	-15%
CCC(C)NC(=S)N1CCN(Cc2ccccc2)CC1 (stereo not drawn)	0%	79µM*	3	0%	3%	?
O=C(CNC(=O)c1cccs1)NCCN1CCC(Cc2ccccc2)CC1	12%[59 µM]	.	.	8%	.	.
CN(C)c1ccc(/C=N/n2c(-c3cccnc3)n[nH]c2=S)cc1	3.2µM*	7%	4	?	-4%	5µM*
O=C(CSc1nnc2n1CCCN2)c1ccc(Cl)cc1	-18%[59 µM]	4%	-5	6%	-11%	-22%
Cc1cc(C)n(-c2ccc(C(=O)Nc3cc(S(=O)(=O)N(C)C)ccc3Cl)cc2)n1	79µM*	30%	2	5%	-6%	?
C/C(=N\NC(=S)NC1CCCCC1)c1cccs1	?	?	3	50µM*	-1%	?
COc1ccc(CCC(=O)Nc2ccc(S(=O)(=O)N3CCOCC3)cc2)cc1OC	.	.	2	.	-8%	.
C=CCNC(=O)COc1ccc(Br)cc1Cl	-8%[59 µM]	15%	0	-1%	-1%	-12%
CCOc1ccc(S(=O)(=O)c2cn(Cc3ccc(C)cc3)c3ccc(OC)cc3c2=O)cc1	1%[59 µM]	30%	.	5%	.	-15%
O=C(CSc1ccc2nnc(-c3cccnc3)n2n1)Nc1ccccc1	50µM*	41%	-16	-11%	-25%	-23%
O=C(CCS(=O)(=O)c1ccccc1)Nc1nc(-c2ccccn2)cs1	.	30%	-3	.	-17%	89µM*
COc1ccccc1-c1nc(C#N)c(N2CCN(c3ccccc3)CC2)o1	?	?	15	11µM*	-12%	?
C/C(CC(=O)Nc1ccc(N(C)C)cc1)=N\NC(=O)c1ccc(C(C)(C)C)cc1	.	23%	-6	?	1%	-31%
Cc1nc(N=Nc2ccc(O)cc2)n[nH]1	-119%[59 µM]	37%	-13	?	4%	6%
CCC1CCCCN1C(=O)CCCOc1ccccc1 (stereo not drawn)	11%	7%	?	0%	3.4µM*	14µM*
COc1ccccc1C(=O)Nc1ccc2nc(N3CCC(C)CC3)cc(C)c2c1	54%[59 µM]	87%	.	37%	.	19%
C[N+]1(CCOc2ccc([N+](=O)[O-])cc2)CCOCC1	?	?	-4	?	?	56µM*
Cc1cc(C)c(N)c(C(=O)O)c1	-2%[12.7 µM]	41%	0	0%	0%	-11%
COC(=O)c1c(NC(=O)COc2cc(C)c(Cl)c(C)c2)sc2c1CCCC2	7.1µM*	?	.	24%	.	-15%
COCCn1c(-c2cccs2)csc1=Nc1cccnc1	?	-4%	-7	45µM*	-20%	?
COc1ccccc1-n1c(SCC(=O)NC2CC2)nc2ccccc2c1=O	-22%[59 µM]	37%	-3	10%	-2%	-10%
O=C(Cn1nnc2ccccc2c1=O)N[C@H](C(=O)O)c1ccccc1	.	10%	-7	1%	30µM*	-18%[11.4 µM]
Cc1ccc(CNC(=O)c2cc3c(=O)n4cccc(C)c4nc3s2)cc1	-6%[59 µM]	28%	.	?	.	-14%
